Shown are actives, neighbours in structure and some others; about 2.4% of the full set was active somewhere.
B2AR arrestin = beta2AR (human) beta-arrestin recruitment activity. P07550. beta-arrestin recruitment to beta2AR, cell-based reporter. Potency, µM (doses to about 46.1 µM), for the others: at the highest dose activation, most hits filed as activators. 0.02% of 330,000 active. AID 492947; active = well fitted activation curve with a large enough effect; inconclusive = small, poorly fitted or top-dose-only effect;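 also: potency is read from the fitted curve at half-maximal effect; 0% = DMSO controls and full agonism = EC100 isoproterenol or metaproterenol; nearly all actives have a fitted effect of over 65% in size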
Target sequence (P07550 whole entry, looked up): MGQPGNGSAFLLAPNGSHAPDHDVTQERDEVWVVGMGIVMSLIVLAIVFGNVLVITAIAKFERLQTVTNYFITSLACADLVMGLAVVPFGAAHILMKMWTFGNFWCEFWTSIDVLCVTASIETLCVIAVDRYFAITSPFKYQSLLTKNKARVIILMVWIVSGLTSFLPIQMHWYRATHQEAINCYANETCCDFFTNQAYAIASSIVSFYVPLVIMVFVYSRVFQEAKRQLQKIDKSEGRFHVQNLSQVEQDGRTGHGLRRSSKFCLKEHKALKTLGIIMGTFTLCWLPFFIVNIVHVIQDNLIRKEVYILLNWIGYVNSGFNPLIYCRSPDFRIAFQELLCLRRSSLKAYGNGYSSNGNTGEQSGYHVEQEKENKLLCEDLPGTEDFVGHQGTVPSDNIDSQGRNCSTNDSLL
D2 ag-1 = human D2 receptor agonism in beta-arrestin assay; activation, % (test concentration not listed); P14416; DiscoveRx PathHunter D2 beta-arrestin, luminescence, 90 min; 100% = 57 uM dopamine signal; 0.084% of 360,000 active; in the data active = activation above about 40%; inconclusive = between about 15% and that limit
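Agonist mode: compounds alone added to overnight-plated D2 PathHunter cells for 90 min at 37 C, with 57 uM final dopamine (EC100) defining full response. Beta-arrestin recruitment detected by chemiluminescent reagent, read after 1 h at ambient temperature.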
D2 ag-2 = D2 dopamine receptor (human) agonism | P14416 | HEK293 T-REx D2 cells, calcium flux agonist mode | activation, % at 2 µM | 0.53% of 340,000 active | AID 485358;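 active = activation over 3 SD above normal in the single-dose calcium agonist read, cut at about 30% in these data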; also: 0% is about no effect
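HEK293 Trex D2 cells, tetracycline-induced, o/n 30 C 5% CO2; no-wash Ca dye, RT 30–90 min; 10-cycle baseline, 23 nl cpd added, kinetic Ca read 180 s; agonist hits = positive Ca response.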
D2 antag = antagonists of human D2 dopamine receptor. P14416. HEK293 TREx D2 cells, calcium flux, dopamine EC80. inhibition, % at 10 µM. 2% of 340,000 active; in the data active = inhibition above about 30%; inactive = below that, where a call was filed; also: 0% is about no effect
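Read-out: kinetic calcium fluorescence (1 cycle/s) in inducible HEK293 T-REx D2 cells after an EC80 dopamine addition that followed 180 s compound preincubation. Loss of the dopamine response indicates antagonism.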
D2 PAM-1 = positive allosteric modulators of human D2 dopamine receptor; P14416; DiscoveRx D2 beta-arrestin cells, luminescence, 90 min; 100% = 57 uM dopamine signal; potentiation, % (test concentration not listed); 0.23% of 360,000 active; AID 624464; in the data active = potentiation above about 50%; inconclusive = mostly about 30% to 49%
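PathHunter beta-arrestin assay in DiscoveRx D2 cells. Compounds were added with an EC20 of dopamine (50 nM final) for 90 min at 37 deg C. Luminescence was read 1 h after detection reagent, with 57 uM dopamine as the EC100 control.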
D2 PAM-2 = positively modulates the human D2 dopamine receptor allosterically | P14416 | HEK293 T-REx D2, calcium flux, EC20 dopamine potentiation | potentiation, % at 10 µM | 0.34% of 340,000 active | AID 485347;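 active = potentiation over 3 SD above the plate norm, cut at about 30% in these data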; also: 0% is about no effect
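Tetracycline-induced HEK293 T-REx cells force-coupled to calcium signalling expressed D2; compounds were pin-added after a 10 s baseline, read kinetically 180 s, then an EC20 dopamine challenge followed with a further 180 s calcium read.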
Starred values were filed as active, the others as inactive; ? = inconclusive; nt = no result given; ! = a repeat was not active.

SMILES	B2AR arrestin	D2 ag-1	D2 ag-2	D2 antag	D2 PAM-1	D2 PAM-2
CCCCN1C(=O)C2C(C(=O)Nc3cccc(OC)c3)C3C=CC2(O3)C1C(=O)NC1CCCCC1C (centres undefined)	-1%	0	0	36*	-14	3
O=C(CSc1nnc(NC(=O)c2ccco2)s1)Nc1ccccc1F	0%	1	1	16	-8	-3
NC(=O)c1noc(C(=O)N(CC(=O)NC2CCCC2)Cc2ccc3c(c2)OCO3)c1N	0%	-1	1	37*	-10	-3
Cc1ccc(NC(=O)[C@H](NC(=O)[C@@H]2Cc3ccccc3CN2)c2ccccc2)c(C)c1	5%	-5	1	-1	-15	0
CCC(=O)N1CCN(c2ccc(NC(=O)c3ccc(N4CCOCC4)c([N+](=O)[O-])c3)cc2)CC1	6%	-2	0	-13	-3	8
CC(=O)NCCNC(=O)CCNC(=O)c1ccc(Cl)cc1	0%	-5	0	-40	-12	0
COC(=O)/C(C#N)=C1/SC=C(C)N1c1ccccc1	0%	-3	nt	nt	-17	34*
O=[N+]([O-])c1ccc(OCCN2CCNCC2)cc1	0%	-2	1	32*	-7	-3
O=C(O)Cc1ccc(NC(=O)C(c2ccccc2)c2ccccc2)cc1	0%	-2	nt	nt	-6	nt
CC(C)=CCN1CCN(Cc2c[nH]c3ccccc23)CC1CCO (centres undefined)	0%	-2	0	47*	-31	-16
OC(CNCC1COc2ccccc2O1)COCc1cccs1 (centres undefined)	0%	-3	0	31*	-14	-35
O=C(Cc1ccc(Cl)cc1)NNC(=S)NC(=O)c1cccnc1	0%	3	1	40*	-7	3
CCc1cc2c(NC(Cc3c[nH]c4ccccc34)C(=O)O)nc(C)nc2s1 (centres undefined)	0%	4	-2	34*	4	-1
Cc1ccc(NC(=O)CCC(=O)NNC(=O)COc2ccccc2)cc1C	0%	0	0	-5	-11	16
COc1ccc(C(=O)NCC(c2ccc(F)cc2)N2CCOCC2)cc1S(=O)(=O)N1CCCC1 (centres undefined)	-1%	-5	nt	nt	8	20
CCCn1c(N)c(NCCN2CCOCC2)c(=O)n(CC(=O)NCc2ccccc2)c1=O	0%	-3	1	33*	-1	3
COc1cc(/C=C2\SC(=S)N(C(C(=O)O)c3ccccc3)C2=O)ccc1O (centres undefined)	2%	-10	33*	1	-20	0
COc1ccc(C/C(C)=N\NC(=O)c2c[nH]c3ccccc23)cc1OC	0%	-3	1	6	-24	5
COc1cc(/C=N/NC(=O)c2ccc(N(C)S(=O)(=O)c3ccccc3)cc2)cc(OC)c1OC	2%	2	0	-3	-4	-3
COc1ccc(NC(C)=O)cc1NC(=O)CN1CCN(S(=O)(=O)c2ccc(C(C)C)cc2)CC1	0%	0	0	38*	-1	-4
Cc1oc2c(CN3CCCC3)c(O)ccc2c(=O)c1-c1ccccc1	0%	-3	0	2	-8	10
OCCC1CN(Cc2ccon2)CCN1Cc1ccc(F)c(F)c1 (centres undefined)	-1%	-2	0	-14	-7	3
Cc1cc(C)n2nc(S(=O)(=O)NCCc3ccccc3)nc2n1	-1%	-4	-1	17	-4	10
C=CCn1c(=NC(=O)c2ccccc2[N+](=O)[O-])sc2cc(S(C)(=O)=O)ccc21	0%	?	-1	3	71*	13
CC(C)OCCCNC(=O)c1ccc2c(c1)NC(=O)c1ccccc1S2	0%	2	-1	-17	-1	37*!
SMILES	B2AR arrestin	D2 ag-1	D2 ag-2	D2 antag	D2 PAM-1	D2 PAM-2
COc1ccc(CCNCCC(c2ccccc2)c2ccccc2)cc1OC	nt	-5	nt	nt	-46	nt
Cc1cc(NC(=O)c2cc(-c3ccco3)on2)nn1Cc1ccc(Cl)cc1	-1%	0	32*	-4	-7	-19
CC(=O)c1ccc(N2CCN(C(=O)c3cc4c(s3)-c3ccccc3OC4)CC2)cc1	nt	nt	0	nt	nt	2
CCc1ccc2[nH]c(=O)c(C(c3nnnn3Cc3ccccc3)N3CCOCC3)cc2c1 (centres undefined)	0%	1	0	36*	1	-6
CC(=O)c1ccc(NC(=O)c2cn3c4c(ccc(Cl)c4c2=O)OC(C)C3)cc1 (centres undefined)	nt	nt	0	nt	nt	-5
Cc1ccc(CNS(=O)(=O)c2c(C)nc3scc(C)n3c2=O)cc1	0%	-3	1	-6	-8	-3
N/C(=N\OC(=O)c1ccc(Cl)cc1Cl)c1ccc(Cl)cc1	0%	?	0	12	114*	10
O=S(=O)(NCc1ccccn1)C(F)(F)F	0%	-4	-1	3	-15	7
N#C/C(=C1\C(=O)Nc2c(Cl)cc(Cl)cc21)c1nnc2n1CCCCC2	0%	6	nt	nt	67*	nt
O=C(Cc1ccccc1)Nc1ccc(Br)c(Cl)c1	-1%	0	-2	-10	-14	31*
c1ccc(-c2nnc(CN3CCN(c4ccccc4)CC3)o2)cc1	0%	3	13	22	-9	-20
O=C(c1cccc(COc2cccc3ccccc23)c1)N1CCCC1	0%	1	1	-21	7	48*
COC(=O)C[C@H]1c2cc(C(F)(F)F)ccc2S(=O)(=O)N1c1ccc(N(C)C)cc1	nt	-2	nt	nt	-8	nt
CC(=O)N(C)/C=C1\Sc2ccccc2C1=O	0%	3	0	-16	-3	-4
O=C(C[C@H]1C/C=C\CCCCC(=O)OC[C@H]2CCCN2C1=O)N[C@H](CO)Cc1ccccc1	0%	0	nt	nt	-2	nt
CCOc1cccc(OCCCCN2CCCCC2)c1	0%	-2	1	-10	-33	-18
C=CCOc1ccc(C=Nc2ccc(OC)cc2)c(O)c1	0%	2	0	-6	2	48*
Cc1ccc(CN2C3CCCC2CC(NC(=O)c2ccc(C)cc2)C3)cc1 (centres undefined)	-1%	3	-2	74*	-20	-26
CN(CCOc1ccccc1)CC(O)COc1ccccc1 (centres undefined)	0%	-4	2	51*	-16	-29
Cc1ccc(C(=O)Nc2sc3c(c2C(=O)O)CCCCC3)o1	0%	-1	1	32*	4	3
CCCC(C(=O)O)N1C(=O)/C(=C2\C(=O)N(C)c3ccccc32)SC1=S (centres undefined)	0%	13	-1	1	61*	-6

Assay outcomes: PubChem, National Center for Advancing Translational Sciences (NCATS)
